The values that follow come from PubChem BioAssay AID1835 (Johns Hopkins Ion Channel Center, 2009).

In all, about 2,400 compounds went through this assay and about 750 (31%) were called active.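 The calls were made as follows: active = median signal gain over dofetilide-blocked control wells reaching their mean plus 3 SD, so readout 1 at least 0; inactive = the rest.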 The list shows a part of the results.

For the experiment, the target named is Voltage-gated inwardly rectifying potassium channel KCNH2 (Homo sapiens) (UniProt Q12809). Kind of experiment: modulators restoring hERG flux under dofetilide – cell-based, thallium flux, duplicate retest, dofetilide IC70, confirmation (AID 1835). To be noted: hERG cell line, FluxOR thallium flux, dofetilide-blocked; at 10 µM; stronger effect = higher value. In general terms: hERG is a cardiac potassium channel; its block is linked to QT prolongation.
Voltage-gated inwardly rectifying potassium channel KCNH2 (Homo sapiens), sequence (Q12809 whole entry, looked up): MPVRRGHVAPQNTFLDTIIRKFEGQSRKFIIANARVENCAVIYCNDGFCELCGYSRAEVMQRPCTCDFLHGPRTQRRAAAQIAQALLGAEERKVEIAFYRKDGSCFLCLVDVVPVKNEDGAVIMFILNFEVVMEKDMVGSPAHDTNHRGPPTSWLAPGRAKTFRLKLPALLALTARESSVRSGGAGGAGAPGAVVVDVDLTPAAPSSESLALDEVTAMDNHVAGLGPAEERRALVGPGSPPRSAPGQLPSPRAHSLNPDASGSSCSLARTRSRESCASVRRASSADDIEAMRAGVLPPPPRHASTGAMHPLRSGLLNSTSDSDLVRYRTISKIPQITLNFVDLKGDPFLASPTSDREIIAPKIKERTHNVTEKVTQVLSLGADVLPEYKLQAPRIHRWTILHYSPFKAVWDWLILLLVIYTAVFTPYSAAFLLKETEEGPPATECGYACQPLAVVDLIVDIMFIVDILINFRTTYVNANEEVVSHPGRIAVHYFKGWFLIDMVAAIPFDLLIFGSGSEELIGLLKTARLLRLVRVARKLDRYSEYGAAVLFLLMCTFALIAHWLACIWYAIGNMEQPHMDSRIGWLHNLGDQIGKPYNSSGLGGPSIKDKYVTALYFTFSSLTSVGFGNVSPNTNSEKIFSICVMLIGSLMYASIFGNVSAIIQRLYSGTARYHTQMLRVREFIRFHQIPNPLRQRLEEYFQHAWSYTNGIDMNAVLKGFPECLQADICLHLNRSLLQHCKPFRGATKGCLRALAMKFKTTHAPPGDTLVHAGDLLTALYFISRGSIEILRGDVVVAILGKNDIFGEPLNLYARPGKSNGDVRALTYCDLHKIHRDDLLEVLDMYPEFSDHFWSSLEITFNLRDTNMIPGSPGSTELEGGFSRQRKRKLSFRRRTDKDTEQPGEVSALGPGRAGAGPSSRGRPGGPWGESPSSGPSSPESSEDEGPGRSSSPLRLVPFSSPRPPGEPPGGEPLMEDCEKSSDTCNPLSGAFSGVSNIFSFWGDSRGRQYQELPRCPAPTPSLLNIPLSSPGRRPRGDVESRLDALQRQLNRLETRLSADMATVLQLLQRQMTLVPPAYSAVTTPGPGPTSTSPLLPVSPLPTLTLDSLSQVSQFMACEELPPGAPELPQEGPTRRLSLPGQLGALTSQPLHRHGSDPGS
On to `COc1cc(OC)cc(C(=O)NC(=S)Nc2ccc(NC(=O)c3ccco3)cc2)c1`, for which the activity increase over dofetilide control, less the hit threshold is -15% (inactive).
Under `COC(=O)c1ccc(C(=O)NC(=S)Nc2nc3c(s2)CCCC3)cc1` stands 13% (active); under `O=[N+]([O-])c1cc(Cl)cc(/C=N/NC(=S)Nc2ccc(S(=O)(=O)N3CCOCC3)cc2)c1O`, -3% (inactive); under `CCc1cc(=O)[nH]c(SCc2ccc(C)cc2)n1`, -11% (inactive).
Under `CC(=O)c1ccc(S(=O)(=O)NCc2ccc(C(=O)N(C)CC(=O)Nc3cccc(F)c3)cc2)cc1` stands 2% (active); under `O=C(Cn1cnc2ccccc21)c1ccccc1`, -5% (inactive).
Consider `Nc1cc(=O)[nH]c(SCC(=O)N2CCCCC2)n1`, for which the activity increase over dofetilide control, less the hit threshold is -10% (inactive).
In the case of `CCCCc1c(C)[nH]c(C(=O)OCC)c1C`, the activity increase over dofetilide control, less the hit threshold was -14% (inactive).
For the compound `CCOC(=O)c1sc(NC(=S)NC(=O)c2ccc(OC)cc2)nc1C`, the activity increase over dofetilide control, less the hit threshold is -2% (inactive).
Take `CCN1CCN(C(=O)c2ccc(Cn3c(=O)[nH]c4cc(OC)c(OC)cc4c3=O)cc2)CC1`: the activity increase over dofetilide control, less the hit threshold was -17% (inactive).
With `COC(=O)c1ccc(Oc2ccc(S(=O)(=O)N3CCCCC3)cc2N)cc1`, the activity increase over dofetilide control, less the hit threshold was -12% (inactive).
Under `Oc1c(N=NC(=S)Nc2ccccc2F)c2ccccc2n1Cc1ccc(F)cc1` stands 32% (active); under `S=c1nc(-c2ccccc2)[nH]n1-c1ccccc1`, 54% (active).
On to `Cc1c(-c2ccccc2)sc2nc[nH]c(=S)c12`, for which the activity increase over dofetilide control, less the hit threshold is 52% (active).
Under `CS(=O)(=O)Nc1cccc(-c2cn3ccccc3n2)c1` stands -13% (inactive).
Take `C/C(=N\NC(N)=S)c1ccncc1`: the activity increase over dofetilide control, less the hit threshold was -3% (inactive).
Consider `Cc1cc(NC(C)C)n2c(nc3ccccc32)c1C#N`, for which the activity increase over dofetilide control, less the hit threshold was -18% (inactive).
Then `COc1ccc(-c2cn3nc(SCC(=O)NC4CCCCC4)ccc3n2)cc1`, with -2% (inactive).
Under `Cc1cc(C(=O)NCc2ccc(S(N)(=O)=O)cc2)ccc1[N+](=O)[O-]` stands -15% (inactive); under `COc1ccccc1NC(=O)C1CCCN1C(=O)Nc1ccc(F)cc1` (configuration not stated), -14% (inactive).
Then `Cc1ccc(SCc2ccc(C(=O)N3CCCC3)cc2)cc1`, with 9% (active); and `O=C(NC(=S)N1CCN(c2nc(-c3ccccc3)cs2)CC1)c1cncc(Br)c1`, with 12% (active); and `O=c1[nH]c(=O)n(CCc2ccc(F)cc2)c(O)c1C=NCc1ccc2c(c1)OCO2`, with -26% (inactive).
For the compound `CN(Cc1ccccc1)C(=S)NC(=O)c1cccs1`, the activity increase over dofetilide control, less the hit threshold was 10% (active).
As for `COc1ccc(NC(=O)C2CCN(S(=O)(=O)c3cn(C)nc3C)CC2)cc1`, the activity increase over dofetilide control, less the hit threshold was -12% (inactive).
Then `COc1ccc(/C=C/C(=O)Nc2ccccc2C(=O)O)cc1`, with 5% (active); and `O=C(COc1ccc2c3c(c(=O)oc2c1)CCC3)N[C@@H](Cc1ccccc1)C(=O)O`, with 9% (active).
Then `COc1cc(/C=C2/C(=O)NN(c3ccc(Cl)c(Cl)c3)C2=O)cc([N+](=O)[O-])c1O`, with -1% (inactive); and `Cc1nn(C(=O)CNC(=O)c2ccccc2)c(C)c1C`, with -17% (inactive); and `CC1CCc2c(sc3[nH]c(=S)n(C)c(=O)c23)C1` (configuration not stated), with 82% (active).
Then `N=c1sccn1CC(=O)Nc1ccccc1Cc1ccccc1`, with -7% (inactive); and `O=C(NC(=S)NCCC1=CCCCC1)c1ccco1`, with 50% (active); and `CCCCc1cc(=O)oc2c(C)c(OCC(=O)NCc3ccccn3)ccc12`, with -9% (inactive).
On to `Cc1cc(C)cc(-n2c(C)cc(/C=N/NC(=O)CN(c3c(C)cccc3C)S(C)(=O)=O)c2C)c1`, for which the activity increase over dofetilide control, less the hit threshold was -1% (inactive).
Then `N#Cc1c(-c2ccco2)c2c([nH]c1=S)CCCC2`, with -9% (inactive).
Under `CCCOc1ccc(-c2c(C(=O)N/N=C/c3ccccc3OCC)nnn2-c2nonc2N)cc1` stands -7% (inactive); under `Cc1cc(F)ccc1NC(=O)C1CCN(C(=O)Nc2ccccc2)CC1`, -17% (inactive); under `CN1CCN(c2nnc(-c3cccs3)c3ccccc23)CC1`, -13% (inactive).
For the compound `CN(C(=O)c1ccc(Cl)c(S(=O)(=O)N2CCOCC2)c1)c1ccccc1C(=O)O`, the activity increase over dofetilide control, less the hit threshold was 7% (active).
With `CC1CCCN(C(=O)COC(=O)c2cc(-c3cccs3)nn2-c2ccccc2)C1` (configuration not stated), the activity increase over dofetilide control, less the hit threshold was -29% (inactive).
Under `Cc1cc(NC(=O)CSc2ccc(-c3ccc(F)cc3)nn2)no1` stands -12% (inactive); under `COc1ccccc1C(=O)Nc1ccc(C(=O)N2CCCC2)cc1`, 0% (inactive); under `CCc1ccc(NC(=S)Nc2cccc(OC)c2)cc1`, -26% (inactive).
Take `O=C(Nc1ccccc1)OCCCCCOC(=O)Nc1ccccc1`: the activity increase over dofetilide control, less the hit threshold is -11% (inactive).
On to `COc1ccccc1CNC(=O)CCCC(=O)n1ncc2cc(C)ccc21`, for which the activity increase over dofetilide control, less the hit threshold is -12% (inactive).
As for `Cn1c(=O)cc(-c2ccccc2)c2ccccc21`, the activity increase over dofetilide control, less the hit threshold was -28% (inactive).
Under `O=C(O)COc1ccccc1/C=C1\SC(=S)N(NC(=O)c2ccccc2O)C1=O` stands -11% (inactive); under `Cc1nonc1CN(C)C(=O)c1ccc(OC2CCN(Cc3ccccn3)CC2)cc1`, 3% (active); under `N=C1C(=O)OCC1c1cc(Cl)ccc1NC(=O)Nc1ccccc1` (configuration not stated), -9% (inactive).
Take `Cc1nn(C)cc1C(=O)Nc1ccc2c(c1)OCCO2`: the activity increase over dofetilide control, less the hit threshold was -8% (inactive).
Regarding `COc1cccc(C(=O)NNC(=O)C(=O)Nc2cccc3ccccc23)c1`, the activity increase over dofetilide control, less the hit threshold was 52% (active).
Regarding `Cc1cccc(C(=O)NC(=S)N2CCc3ccccc3C2)c1`, the activity increase over dofetilide control, less the hit threshold is 32% (active).
Under `O=C(NC(=S)N1CCc2ccccc21)c1ccccc1Cl` stands 53% (active); under `NC(=O)c1nn2c(C(F)(F)F)cc(-c3ccccc3)nc2c1Br`, -8% (inactive).
Under `O=C1CCN(S(=O)(=O)c2ccc(Cl)cc2)CCN1` stands -25% (inactive); under `Cc1ccc(CNC(=O)CN(C(=O)C2(C)CC(=O)N=C3C=CC=CN32)c2ccccc2F)cc1` (configuration not stated), -8% (inactive).
Turning to `Cc1ccc(CN2CCN(CC(=O)NC(C)c3ccc4c(c3)OCCO4)C2=O)cc1` (configuration not stated), the activity increase over dofetilide control, less the hit threshold is -9% (inactive).
On to `Cc1ccc(C)c(NC(=S)NC(=O)c2cncc(Br)c2)c1`, for which the activity increase over dofetilide control, less the hit threshold was 6% (active).
With `CC(C)[C@H](NC(=O)c1ccco1)C(=O)OCC(=O)Nc1cccc(F)c1`, the activity increase over dofetilide control, less the hit threshold is -12% (inactive).
Then `CC(=O)c1ccc2c(c1)OCCOCCOCCO2`, with -14% (inactive).
As for `O=[N+]([O-])C1=CC=C2C(=NC3(CCCCC3)N2O)C1=NC1CCCCC1`, the activity increase over dofetilide control, less the hit threshold was -15% (inactive).
Under `CC1=CN2C(=N)/C(=C/c3ccc(Sc4ccc(Cl)cc4)o3)C(=O)N=C2S1` stands -2% (inactive); under `Cc1cc(C)c(S(=O)(=O)c2ccccc2)c(OC(=O)c2c(F)cccc2Cl)n1`, -30% (inactive).
Under `C/C(=C\C(=O)c1ccccc1)NNC(=O)c1ccc(Cl)cc1` stands 3% (active); under `Oc1ccc(N=Nc2ccc3c(c2)OCCO3)c2ncccc12`, -4% (inactive).
Under `Cc1cc(=O)[nH]c(SCC(=O)NC2CCCCC2)n1` stands 0% (inactive); under `CC(C)=CCCC1=CCC2C(=O)NNC(=O)C2C1` (configuration not stated), -11% (inactive).
With `S=c1[nH]nc(-c2ccccc2)n1/N=C/c1ccc(-c2ccccc2Cl)o1`, the activity increase over dofetilide control, less the hit threshold is -4% (inactive).
Then `S=c1[nH]c2ccccc2n2cccc12`, with -4% (inactive); and `CCCCCCC1CCC(C(=O)N2CCOCC2)CC1` (configuration not stated), with -5% (inactive); and `Cc1ccsc1CN(C(=O)c1ccc([N+](=O)[O-])cc1)C1CCS(=O)(=O)C1` (configuration not stated), with -5% (inactive).
Consider `CC(C)Oc1c(Cl)cc(CNC(C)(C)CO)cc1Cl`, for which the activity increase over dofetilide control, less the hit threshold was 1% (active).
Then `CCOc1cc(N2CCOCC2)c(OCC)cc1NC(=O)Cn1nc(C)c([N+](=O)[O-])c1C`, with 16% (active); and `S=c1[nH]cc(Cc2ccccc2)s1`, with -5% (inactive).
For `CCC(C)NC(=O)Cn1nc(C(F)(F)F)c2c1CCCC2` (configuration not stated), the activity increase over dofetilide control, less the hit threshold was -7% (inactive).
In the case of `O=C1c2nc3cc(-c4ccco4)[nH]n3c(=O)c2CN1Cc1ccccc1`, the activity increase over dofetilide control, less the hit threshold is -10% (inactive).
Then `CCOC(=O)c1n[nH]n2c1nc(=S)c1ccccc12`, with 46% (active).
Then `Cc1ccccc1NC(=O)C(=O)NNC(=O)COc1ccc2ccccc2c1`, with 48% (active); and `COc1ccccc1Nc1nnc(SCC(=O)Nc2nc(-c3ccc(F)cc3)cs2)s1`, with -24% (inactive).
With `O=C(COc1ccccc1)NC(=S)Nc1ccc2c(c1)Cc1ccccc1-2`, the activity increase over dofetilide control, less the hit threshold was -9% (inactive).
Under `Cc1c(C(=O)NNC(=O)c2ccncc2)oc2ccc(Br)cc12` stands -12% (inactive); under `O=C(NC(=S)N(CC1CCC1)CC1CCCO1)c1cccc([N+](=O)[O-])c1` (configuration not stated), 14% (active).
As to `Cc1cc(-c2cccnc2)c(C#N)c(SCc2cccc(F)c2)n1`, the activity increase over dofetilide control, less the hit threshold is -15% (inactive).
Regarding `O=C(NC(=S)N1CCN(c2ccc(Cl)cc2[N+](=O)[O-])CC1)c1cccs1`, the activity increase over dofetilide control, less the hit threshold was 12% (active).
Then `COc1cccc(/C=C2/C(=O)NN(c3ccc(C)c(C)c3)C2=O)c1`, with -14% (inactive).
Under `Cc1nc2cc3sc(C)nc3cc2s1` stands -8% (inactive); under `CCCCCCC12CCC(C(=O)O)(CC1)CC2`, 14% (active).
In the case of `Cc1occc1C(=O)Nc1cccc([N+](=O)[O-])c1`, the activity increase over dofetilide control, less the hit threshold is -20% (inactive).
Then `COc1ccc(-c2csc(NC(=S)NC(=O)c3ccc4ccccc4c3)n2)cc1OC`, with -9% (inactive); and `O=c1c2cc(Br)ccc2nc(-c2cccc(Cl)c2)n1O`, with 102% (active).
In the case of `CCOc1ccc(OCC(=O)OCC(=O)N2CCN(C(=O)c3ccco3)CC2)cc1`, the activity increase over dofetilide control, less the hit threshold is -2% (inactive).
Under `O=C1NC(=O)/C(=C/c2cc3c(cc2Br)OCO3)S1` stands -17% (inactive).
Turning to `CN1N=C(C(=O)N2CCc3c([nH]c4ccccc34)C2c2c(F)cccc2Cl)CCC1=O` (configuration not stated), the activity increase over dofetilide control, less the hit threshold is -13% (inactive).
Consider `O=C(CCSCCc1ccccn1)Nc1cccc([N+](=O)[O-])c1`, for which the activity increase over dofetilide control, less the hit threshold is -4% (inactive).
Then `O=C(NN1C(=O)C2C(c3ccccc3)C=CC(c3ccccc3)C2C1=O)c1ccncc1` (configuration not stated), with -56% (inactive); and `Cc1ccc(NC(=O)c2ccc3c(c2)CCN3S(C)(=O)=O)c(C)c1`, with -17% (inactive).
In the case of `COc1cccc(C(=O)NNC(=O)C(=O)Nc2ccc(C)cc2)c1`, the activity increase over dofetilide control, less the hit threshold is 56% (active).
Consider `CCc1ccc(/C=C/C(=O)c2cc(Br)ccc(=O)c2O)cc1`, for which the activity increase over dofetilide control, less the hit threshold was 13% (active).
With `O=C(Nc1nc(=S)ss1)c1ccc(Cl)cc1Cl`, the activity increase over dofetilide control, less the hit threshold was 70% (active).
Under `CCCOc1ccc(C(=O)N(CC(C)C)c2c(N)n(Cc3ccccc3)c(=O)[nH]c2=O)cc1` stands -7% (inactive); under `Cc1ccc(N=C2NC(=O)/C(=C/c3cccs3)S2)cc1C`, 0% (inactive); under `Cc1cc(C(=O)NCCN2C(=O)S/C(=C\c3cccs3)C2=O)ccc1[N+](=O)[O-]`, -1% (inactive).
